Screening data (PubChem BioAssay)
An excerpt weighted towards active compounds, which were near 10% of everything screened.
G9a block: qHTS Assay for Inhibitors of Histone Lysine Methyltransferase G9a; G9a H3K9 monomethylation, AlphaScreen, 2 h; Potency, µM (top dose mostly 102 µM), for inactives: at the top dose activity, negative = inhibition, hits mostly inhibitors; 350,000 compounds, 8.8% hits; note: potency is the fitted concentration of half-maximal effect; % is set by controls: 0 for no effect and ±100 for the full control effect; nearly all actives have a fitted effect of over 75% in size
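Chemiluminescent proximity detection of H3K9 monomethylation, read after 10 min bead incubation in the dark. Reaction: 20 nM G9a, 500 nM biotin-H3K9 peptide, 20 uM SAM cofactor, 2 h, room temperature, following 15 min enzyme-compound preincubation.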
Six1-Eya2 blk: qHTS Assay for Inhibitors of the Six1/Eya2 Interaction; AID 651725, 2012; 360,000 compounds, 0.56% hits; activity change, % (no concentration beside the values); AlphaScreen GST-Six1/His-Eya2 binding, biochemical; stronger effect = lower value; in the data active = activity change below about -65%; inconclusive = mostly about -30% to -63%; note: % is set by controls: 0 for no effect and ±100 for the full control effect
Target sequence (O00167 whole entry, looked up): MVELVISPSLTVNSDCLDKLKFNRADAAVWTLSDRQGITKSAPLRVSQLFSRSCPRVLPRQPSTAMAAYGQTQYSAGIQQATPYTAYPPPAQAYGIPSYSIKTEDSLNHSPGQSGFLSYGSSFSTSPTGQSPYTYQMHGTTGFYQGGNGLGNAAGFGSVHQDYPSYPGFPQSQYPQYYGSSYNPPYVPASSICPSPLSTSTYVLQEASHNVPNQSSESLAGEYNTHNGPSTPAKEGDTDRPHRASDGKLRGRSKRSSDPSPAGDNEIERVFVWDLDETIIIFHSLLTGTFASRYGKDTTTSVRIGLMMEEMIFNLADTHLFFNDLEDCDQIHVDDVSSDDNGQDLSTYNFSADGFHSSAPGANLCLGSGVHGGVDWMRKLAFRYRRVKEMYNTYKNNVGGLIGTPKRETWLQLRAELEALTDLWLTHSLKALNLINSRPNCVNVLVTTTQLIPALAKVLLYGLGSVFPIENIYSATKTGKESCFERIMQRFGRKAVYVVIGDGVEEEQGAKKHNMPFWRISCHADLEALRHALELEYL
Target sequence (Q15475 whole entry, looked up): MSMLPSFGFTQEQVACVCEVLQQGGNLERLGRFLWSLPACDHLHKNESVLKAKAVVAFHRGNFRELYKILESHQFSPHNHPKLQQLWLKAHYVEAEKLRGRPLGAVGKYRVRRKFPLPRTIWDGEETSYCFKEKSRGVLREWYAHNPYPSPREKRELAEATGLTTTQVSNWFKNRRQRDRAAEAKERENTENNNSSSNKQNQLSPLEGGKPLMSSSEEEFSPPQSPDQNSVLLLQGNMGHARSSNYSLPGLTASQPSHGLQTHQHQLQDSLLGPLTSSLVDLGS
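AlphaScreen with GST-Six1 and His-Eya2 (5X mix: 250 nM and 500 nM), glutathione donor and nickel acceptor beads; buffer 50 mM Tris pH 8.0, 300 mM NaCl, 1 mM TCEP; 1 h at 37 C in the dark.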
BAZ2B inh: qHTS Assay for Inhibitors of BAZ2B | AlphaScreen BAZ2B-H3K14Ac peptide displacement | Bromodomain adjacent to zinc finger domain protein 2B (Homo sapiens), Q9UIF8 | 360,000 compounds, 4.4% hits | Potency, µM (doses to about 114 µM), inactives show top-dose activity change, negative = inhibition, most hits filed as inhibitors; note: potency is the fitted concentration of half-maximal effect; % is set by controls: 0 for no effect and ±100 for the full control effect; nearly all actives have a fitted effect of over 60% in size
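AlphaScreen displacement: compounds (up to 110uM) incubated 30 min at room temperature with a preformed 50 nM BAZ2B/50 nM biotinylated H3K14Ac peptide complex in PBS pH 7.4 with Tween-20. Donor and acceptor beads at 10 ug/mL final added, 20 min light-protected before reading.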
HP1b binding inh: HTS for Inhibitors of HP1-beta Chromodomain Interactions with Methylated Histone Tails; Chromobox protein homolog 1 (Homo sapiens), P83916; AlphaScreen HP1-beta / biotin-H3K9me3 peptide binding; Potency, µM (series often up to 114 µM), without a hit: at the top dose activity change, negative = inhibition, usual class: inhibitors; 390,000 compounds, 0.56% hits; note: potency is the fitted concentration of half-maximal effect; nearly all actives have a fitted effect of over 70% in size
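AlphaScreen: HP1-beta (50 nM) preformed 30 min with biotin-H3(1-18)K9me3 peptide (50 nM) in PBS pH 7.4, 0.01% Tween-20. Compound added for 30 min at RT, then streptavidin donor/nickel chelate acceptor beads (10 ug/mL) for 30 min.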
CtBP-E1A inh: qHTS Assay for Inhibitors of the CtBP/E1A Interaction; activity change, % (test concentration not listed); CtBP / adenovirus E1A interaction (AlphaScreen); AlphaScreen GST-E1A/His-CtBP binding, 1536-well; stronger effect = lower value; 340,000 compounds, 0.49% hits; in the data active = activity change below about -65%; inconclusive = mostly about -30% to -63%; note: % is set by controls: 0 for no effect and ±100 for the full control effect
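Steps: dispense buffer (Tris pH 8.0, NaCl 300 mM, TCEP 1 mM, BSA, Tween 20); add 5X protein mix (GST-E1A, His-CtBP, 125 nM each); pin 23 nL compound; 2 h at 37 °C, dark; add 5X beads (50 ug/mL); 1 h; read.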
JMJD2A Tudor inh: qHTS Assay for Inhibitors of JMJD2A-Tudor Domain | Lysine-specific demethylase 4A (Homo sapiens), O75164 | AlphaScreen JMJD2A-Tudor / H3K4me3 peptide binding | Potency, µM (doses to about 114 µM), inactives show top-dose activity change, negative = inhibition, hits mostly inhibitors | 390,000 compounds, 4.4% hits | AID 504339, 2011; note: potency is the fitted concentration of half-maximal effect; % is set by controls: 0 for no effect and ±100 for the full control effect; nearly all actives have a fitted effect of over 50% in size
The depositor's hits bear a star; ? = inconclusive; . = no result given; ! = repeats disagree; [ ] = another dose, or the depositor's remark. Unless noted, calls come from the whole dose curve; as a rule, active = well fitted inhibition curve with a large enough effect; inconclusive = small, poorly fitted or top-dose-only effect; inactive = no such curve, though single readings can be large or run the other way.

SMILES | G9a block | Six1-Eya2 blk | BAZ2B inh | HP1b binding inh | CtBP-E1A inh | JMJD2A Tudor inh
O=C(Nc1nnc(N2CCCC2)s1)Nc1cc(F)ccc1F | -32%[59 µM] | . | -9% | 2% | . | -19%
Cc1ccc2[nH]c3c(c2c1)CN(C(=O)CN1CCN(c2cccc(C)c2C)CC1)CC3 | ? | -19 | 35µM* | -18% | -10 | 56µM*
Cc1ccc(CNS(=O)(=O)c2ccc(C(F)(F)F)cc2)n1C | 45µM* | -5 | ? | 23% | . | -27%
Cc1csc(NC(=O)CSc2nnc(Cc3cccn3C)n2CCc2ccccc2)n1 | 45µM* | -19 | ? | ? | -12 | 35µM*
COc1ccccc1-n1nnnc1SCC(=O)NCC1CCCO1 (stereo not given) | 56µM* | 4 | 1% | 26% | -1 | -10%
COc1ccccc1-c1cnc(C(O)c2ccc(Cl)cc2C)[nH]1 (stereo not given) | . | -4 | . | . | -11 | .
Cc1cccc(NCc2nc3ccccc3n2CCOc2ccccc2C)c1 | -21%[59 µM] | . | ? | 15% | . | ?
COC(=O)[C@]1(Cc2ccccc2)N[C@H](CN(C)C(=O)c2ccc(C)cc2)[C@@H]2C(=O)N(C)C(=O)[C@@H]21 | . | 12 | . | 35% | 4 | -1%
CCOc1ccc(Nc2nnc(-n3nc(C)cc3C)c3ccccc23)cc1 | 8%[59 µM] | . | 19% | 55% | . | -3%
CC(C)N(C)c1ncnc2c1ncn2[C@H]1CN(Cc2ccc3c(c2)OCO3)C[C@@H](CO)O1 | . | 5 | . | . | 0 | .
CN(C)S(=O)(=O)c1cccc(-c2nnc(SCc3cc(Cl)cc4c3OCOC4)n2N)c1 | 8.9µM* | 0 | -27% | ? | 3 | 40µM*
O=C(CSc1nnc(-c2ccco2)c(-c2ccco2)n1)Nc1ccccc1 | -3%[2.33 µM] | ? | 20µM* | 22µM* | ? | 50µM*
CC(=O)N1CCCc2cc(S(=O)(=O)Nc3ccc(C)c(C)c3)ccc21 | . | . | . | . | . | -18%
CCOC(=O)N1CCN(C(=O)Cc2cccc3ccccc23)CC1 | ? | 7 | -24% | 33% | . | -5%
COc1ccc(N2CCN(C(c3cccs3)C(C)NS(=O)(=O)c3ccccc3)CC2)cc1 (stereo not given) | ? | ? | 25µM* | -35% | -13 | 10µM*
COc1ccc(NC(=O)CCn2cccc2)c(OC)c1 | ? | 0 | . | 14% | 4 | -27%
CC1(C)OC(=O)C2(Cc3ccc(Br)cc3N3CCCCC32)C(=O)O1 (stereo not given) | . | . | . | 5% | . | 56µM*
Cc1cccc(OCC(=O)Nc2cc(S(=O)(=O)N3CCCCC3)ccc2N2CCN(C)CC2)c1 | -19% | -17 | . | 4%[57 µM] | . | -27%
COc1ccc(N(CC(=O)NCc2ccco2)S(C)(=O)=O)cc1 | ? | -4 | -2% | 26% | 10 | -11%
CN(/N=C/c1cc(Cl)cc(Cl)c1O)c1c(Cl)cccc1[N+](=O)[O-] | . | 0 | 10µM* | ? | -30 | 40µM*
Cc1c(C(=O)O)cccc1[N+](=O)[O-] | 2%[0.501 µM] | -2 | ? | 22% | 4 | -8%
COc1cc(/C=C(\C#N)c2nc3ccccc3o2)ccc1O | . | ? | 45µM* | -9% | -22 | ?
Cc1ccc([N+](=O)[O-])c(NC(=O)COC(=O)C2CC3CCCC(C2)C3=O)c1C (stereo not given) | 79µM* | 3 | -18% | 36% | 4 | -17%
O=C(CNC(=O)c1cccs1)N/N=C/c1ccc(O)cc1O | 128%[59 µM] | -86* | -27% | 35% | ? | -2%[57.1 µM]
CC(=O)Nc1c([N+](=O)[O-])cc2[nH]c(=O)[nH]c2c1[N+](=O)[O-] | 32µM* | -13 | -20% | -2% | . | -12%[11.4 µM]
SMILES | G9a block | Six1-Eya2 blk | BAZ2B inh | HP1b binding inh | CtBP-E1A inh | JMJD2A Tudor inh
O=C(CSc1ccccc1)NCCCc1ccccc1 | -3% | 10 | 0% | 41% | 5 | -7%
Cc1cc(C)n(CCN(C)C(=O)C2CCC(=O)N(CCc3cccc(F)c3)C2)n1 (stereo not given) | . | 8 | -3% | 11% | -5 | 4%
CC(C)(C)c1nnc(NC(=O)c2ccc3c(c2)OCO3)s1 | 3.5µM* | 9 | -30% | ? | 23 | 89µM*
Cc1nnc(C)n1/N=C/c1cccs1 | -37%[0.0925 µM] | 8 | 7% | 27% | 3 | -18%
COc1ccc(OC)c(C(=O)NC(CC(N)=O)c2ccc(NCc3ccc(F)c(F)c3)c([N+](=O)[O-])c2)c1 (stereo not given) | 89µM* | -8 | 45µM* | -11% | . | ?
CCOC(=O)c1cnc2nc[nH]n2c1=O | 56µM* | 1 | 16% | 25% | 1 | -27%
O=C(NC(=S)N1CCCCCC1)C1CC1 | 28µM* | 1 | 0% | 6% | 3 | -24%
Cc1cccc(C)c1Nc1nnc(SCC(=O)c2ccc3c(c2)NC(=O)CO3)s1 | 11µM* | -1 | -5% | 22% | -1 | -17%
COC(=O)c1cccc(Nc2c(-c3ccc(O)c(OC)c3)nc3nc[nH]n23)c1 | ? | . | -23% | ? | . | -33%
O=C(CSc1cccc[n+]1[O-])c1cccs1 | 18µM* | 3 | -12% | 15% | 4 | -9%
COc1ccc(CCNC(C(=O)Nc2cc(C)cc(C)c2)c2ccccc2)cc1 (stereo not given) | -8% | 1 | -11% | 40% | 2 | 4%
Cc1c([S+](=O)([O-])N2CCN([S+](=O)([O-])c3c(F)cccc3F)CC2)sc2ccc(Cl)cc12 | . | . | . | . | . | -18%
COc1ccc(-c2cnnn2-c2ccc(NC(=O)/C=C/c3ccc(OC)c(OC)c3)cc2)cc1 | 50µM* | 2 | -3% | ? | -3 | -19%
S=C(NNc1ccnc2cc(Cl)ccc12)Nc1ccccc1Cl | 11µM* | -28 | ? | ? | -16 | 56µM*
CCOC(=O)c1cc2c(=O)n3ccccc3nc2n(CC2CCCO2)c1=NC(=O)c1ccc(OCC)cc1 (stereo not given) | 14%[59 µM] | . | 8% | 42% | . | 10%
O=C(N/N=C/c1ccccn1)c1cccc(S(=O)(=O)Nc2ccccc2Cl)c1 | -3% | -86* | ? | 25% | 4 | -13%[57.1 µM]
CCOC(=O)[C@H](CCc1ccccc1)N[C@@H](C)C(=O)N1CCC[C@H]1C(=O)O | -15% | 11 | -6% | 23% | -19 | 50µM*!
COc1ccc(NC(=O)c2c(NCc3cccc(OC)c3)sc3c2CCCC3)cc1 | ? | . | -35% | 13% | . | ?
Cc1cccc(N2CCN(S(=O)(=O)c3ccc4c(c3)CCN4C(=O)CCC(=O)O)CC2C)c1 (stereo not given) | ? | -5 | ? | ? | 2 | 56µM*
Cc1cc(C)c2sc(N(CCCN(C)C)C(=O)c3ccc(S(=O)(=O)N4CCc5ccccc5C4)cc3)nc2c1 | 22µM* | . | -20% | . | . | .
C#CCOCCOCCOCCNc1nc(N2CCN(C(=O)CCCCCCCCCCNC(=O)Cn3cc(CCCCCN)nn3)CC2)nc(N2CCN(C(=O)CCCCCCCCCCNC(=O)[C@H]([C@@H](C)CC)n3cc(CCCCCN)nn3)CC2)n1 | -49%[2.33 µM] | -2 | ? | ? | -14 | 79µM*
CCN(CC)CCC(c1ccc(N(C)C)cc1)c1c(OC)cc(OC)c2c1OC(=O)CC2c1ccc(N(C)C)cc1 (stereo not given) | . | . | . | 14µM* | . | 13µM*
